According to PubChem BioAssay (Tox21):
Records with an inconclusive call do not appear. The source made the active and inactive calls. Unless noted, calls follow the shape of the full dose curve.

What was measured:
[1] = Nuclear factor erythroid 2-related factor 2/antioxidant responsive element (Nrf2/ARE) small molecule agonists: qHTS cell viability counter screen in human keratinocytes (AID 1919968; active = well fitted curve in the direction sought with a large enough effect in the repeat runs; an effect the other way counts as inactive or inconclusive; also: nearly all actives have a fitted effect of over 55% in size; also: potency is read from the fitted curve at half-maximal effect)
Outline: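 HaCaT ARE reporter line, 1,500 cells/well; 5 h settle, 37 C/5% CO2; cpd in DMSO pinned; 23 h exposure; CellTiter-Fluor, 1 h; fluorescence.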

[2] = Nuclear factor erythroid 2-related factor 2/antioxidant responsive element (Nrf2/ARE) small molecule agonists: luciferase reporter gene qHTS assay in human keratinocytes (AID 1919969); also: nearly all actives have a fitted effect of over 35% in size; also: potency is read from the fitted curve at half-maximal effect
[3] = target: Gonadotropin-releasing hormone receptor (Homo sapiens) (UniProt P30968); assay: Human gonadotropin-releasing hormone receptor (GnRHR) small molecule agonists, calcium flux assay in GnRHR-HEK293 cells (AID 1920063); also: nearly all actives have a fitted effect of over 35% in size
Outline: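 GnRHR-HEK293, 1500 cells/well, 18 h 37 C/5% CO2; Ca dye 1 h 37 C; cpd pinned (DMSO), agonist mode; kinetic FL 480/540, 3 min, 1 s reads; 15 conc, n=3.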

[4] = target: KiSS-1 receptor (Homo sapiens) (UniProt Q969F8); assay: Human kisspeptin (KISS1R) small molecule agonists, calcium flux assay in KISS1R-HEK293 cells (AID 1920064; active = well fitted curve in the direction sought with a large enough effect in the repeat runs; an effect the other way counts as inactive or inconclusive)
Outline: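 Stable human KISS1R HEK293 line; 18 h plating, 37 C/5% CO2; calcium dye 1 h 37 C; compound pin transfer; kinetic fluorescence Ex/Em 480/540, 3 min.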

[5] = G protein-coupled receptor (GPCR) small molecule agonists, calcium flux assay: HEK293 wild type cell line counter screen (AID 1920065)
Outline: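 Kinetic fluorescence at Ex/Em 480/540, recorded every second over 3 min, served as the read-out after compound addition. Each compound was tested at 15 concentrations in triplicate on cells pre-loaded with calcium dye for 1 h.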

[6] = p53 small molecule agonists, cell-based qHTS assay with human liver microsomes: qHTS cell viability counter screen (AID 1963579); also: nearly all actives have a fitted effect of over 45% in size
Outline: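 HLM-supplemented (0.5 mg/mL final) and NADPH-supplemented (0.5 mg/mL final) p53RE-bla cultures, 4,000 cells per well, were dosed with compounds in DMSO for 16 h at 37 C; luminescent ATP detection (CellTiter-Glo, 30 min, room temperature) quantified surviving cells.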

[7] = p53 small molecule agonists, cell-based qHTS assay: qHTS cell viability counter screen (AID 1963581); also: nearly all actives have a fitted effect of over 45% in size
Outline: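 HCT-116 p53RE-bla cells, 4,000/well, plated 5 h before compound pin transfer; 16 h at 37 C; bla substrate 2 h RT; then CellTiter-Glo, 30 min RT, luminescence.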

[8] = target: 5-hydroxytryptamine receptor 2A (Homo sapiens) (UniProt P28223); assay: 5-hydroxytryptamine receptor 2A (HTR2A) small molecule agonists, cell-based qHTS assay (AID 1963587); also: nearly all actives have a fitted effect of over 30% in size
Outline: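 CHO cells stably expressing human HTR2A, plated 18 h, loaded with calcium dye 1 h at 37 C. Agonist mode: compounds added and intracellular calcium fluorescence recorded kinetically for 2 min at 1 sec intervals.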

[9] = target: Muscarinic acetylcholine receptor M1 (Homo sapiens) (UniProt P11229); assay: Cholinergic receptor muscarinic 1 (CHRM1) small molecule antagonists, cell-based qHTS assay (AID 1963588); also: nearly all actives have a fitted effect of over 40% in size; also: potency is read from the fitted curve at half-maximal effect
Outline: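 CHRM1-CHO calcium-flux assay, antagonist mode. Cells were seeded 18 h, dye-loaded 1 h at 37 C and given compound for 5 min at RT, then acetylcholine was added at 50nM. FDSS fluorescence was read 3 min; 15 concentrations, three runs.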

[10] = target: Muscarinic acetylcholine receptor M1 (Homo sapiens) (UniProt P11229); assay: Cholinergic receptor muscarinic 1 (CHRM1) small molecule agonists, cell-based qHTS assay (AID 1963589); also: nearly all actives have a fitted effect of over 35% in size
Outline: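 Human M1 in stable CHO line; 18 h plating, 1 h dye load 37 C; cpd added (agonist mode); Ca2+ fluorescence kinetic read, 1 s intervals; 15 conc, 3 runs.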

[11] = cAMP Responsive Elements (CRE) small molecule agonists, cell-based qHTS assay (AID 1963590)
Outline: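 HEK 293T CRE-bla, 2,000 cells/well, 18 h preincubation 37 C/5% CO2; cpds (DMSO) pinned, 3 h; LiveBLAzer B/G FRET substrate, 2 h RT.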

[12] = cAMP Responsive Elements (CRE) small molecule antagonists, cell-based qHTS assay (AID 1963591; active = well fitted inhibition curve with a large enough effect in the signal ratio in the repeat runs, not every such curve was filed as active; the % refers to the signal ratio)
Outline: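 Beta-lactamase reporter read by FRET substrate (LiveBLAzer B/G) after 2 h at room temperature. CRE-bla HEK293T cells had received compound plus 0.25 uM (final) NKH477 for 3 h at 37 °C.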

[13] = target: Beta-2 adrenergic receptor (Homo sapiens) (UniProt P07550); assay: Adrenergic beta2 receptor (ADRB2) small molecule antagonists, cell-based qHTS assay (AID 1963592); also: series mostly up to about 92 µM; nearly all actives have a fitted effect of over 50% in size
Outline: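 Cells (CHO, stable ADRB2 overexpression) incubated 18-20hr at 37C; compounds added from DMSO; agonist mix (1nM isoproterenol, 100uM IBMX, 25uM Ro-20-1724) added; 0.5hr RT; d2-cAMP and anti-cAMP-cryptate added; 1hr RT; 665/615 nm read.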

[14] = target: Beta-2 adrenergic receptor (Homo sapiens) (UniProt P07550); assay: Adrenergic beta2 receptor (ADRB2) small molecule agonists, cell-based qHTS assay (AID 1963593);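 also: CHO cells stably overexpressing human ADRB2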
Outline: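 CHO cells stably over-expressing ADRB2 were plated overnight at 37C, then dosed with compounds plus a stimulation mix containing 100uM IBMX and 25uM Ro-20-1724 for 0.5hr at room temperature. cAMP was measured by HTRF competition, 1hr.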

[15] = target: D(2) dopamine receptor (Homo sapiens) (UniProt P14416); assay: Dopamine D2 receptor (DRD2) small molecule agonists, cell-based qHTS assay (AID 1963594); also: nearly all actives have a fitted effect of over 35% in size
Outline: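 HEK293 cells stably expressing human DRD2, pre-treated with PDE inhibitor Ro20-1724 (0.1 mM final) and compound 10 min at room temperature, then stimulated with NKH477 (200nM […]) for 30 min. cAMP read by HTRF (665/620 nm).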

[16] = target: D(2) dopamine receptor (Homo sapiens) (UniProt P14416); assay: Dopamine D2 receptor (DRD2) small molecule antagonists, cell-based qHTS assay (AID 1963595; active = well fitted inhibition curve with a large enough effect in the signal ratio in the repeat runs, with a control signal flat; the % refers to the signal ratio; also: potency is read from the fitted curve at half-maximal effect)
Outline: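 Cells were plated and grown for 24 h at 37 °C. Ro20-1724 (0.1 mM final) went in first, then compound for 10 min. NKH477 (200 nM) with quinpirole (12 nM) followed for 30 min at RT, then HTRF detection reagents for 1 h.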

[17] = p53 small molecule agonists, cell-based qHTS assay with rat liver microsomes: qHTS cell viability counter screen (AID 1963580); also: nearly all actives have a fitted effect of over 45% in size
Outline: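 Viability is assessed in parallel with the p53 reporter read: HCT-116 p53RE-bla cells receive compounds plus rat microsomes and NADPH (0.5 mg/mL final apiece), incubate 16 h at 37 C, and then CellTiter-Glo luminescence is recorded.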

[18] = target: 5-hydroxytryptamine receptor 2A (Homo sapiens) (UniProt P28223); assay: 5-hydroxytryptamine receptor 2A (HTR2A) small molecule antagonists, cell-based qHTS assay (AID 1963586); also: nearly all actives have a fitted effect of over 45% in size; also: potency is read from the fitted curve at half-maximal effect
Outline: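 Antagonist-mode intracellular calcium assay: DOI (4 nM) added after 5 min compound pre-incubation at room temperature to dye-loaded HTR2A-CHO cells. Fluorescence followed for 3 min, sampled every second.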

[19] = p53 small molecule agonists, cell-based qHTS assay (AID 1963582; active = well fitted activation curve with a large enough effect in the signal ratio in the repeat runs, not every such curve was filed as active; the % refers to the signal ratio)
Outline: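 Reporter line: p53RE-bla. Pre-incubation 5 h, 37 C, 5% CO2; compound (DMSO, pin tool) 16 h, 37 C; B/G FRET substrate 2 h RT; fluorescence intensity read.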
% is scaled to controls: 0 for no effect and ±100 for the full control effect.

Sequence of D(2) dopamine receptor (Homo sapiens) (P14416 whole entry, looked up): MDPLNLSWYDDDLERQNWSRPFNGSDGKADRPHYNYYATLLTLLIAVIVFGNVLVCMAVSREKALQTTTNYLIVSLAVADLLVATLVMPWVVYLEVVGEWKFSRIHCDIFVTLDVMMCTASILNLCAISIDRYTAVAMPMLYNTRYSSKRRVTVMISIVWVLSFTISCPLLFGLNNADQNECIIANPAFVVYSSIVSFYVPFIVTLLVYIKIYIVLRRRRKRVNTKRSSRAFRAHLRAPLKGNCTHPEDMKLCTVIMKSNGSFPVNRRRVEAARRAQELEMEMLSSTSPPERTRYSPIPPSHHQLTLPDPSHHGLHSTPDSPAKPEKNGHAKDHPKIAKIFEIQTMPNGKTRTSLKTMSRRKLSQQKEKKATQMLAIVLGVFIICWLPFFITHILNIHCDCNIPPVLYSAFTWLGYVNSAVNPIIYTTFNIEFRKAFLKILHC
Sequence of Beta-2 adrenergic receptor (Homo sapiens) (P07550 whole entry, looked up): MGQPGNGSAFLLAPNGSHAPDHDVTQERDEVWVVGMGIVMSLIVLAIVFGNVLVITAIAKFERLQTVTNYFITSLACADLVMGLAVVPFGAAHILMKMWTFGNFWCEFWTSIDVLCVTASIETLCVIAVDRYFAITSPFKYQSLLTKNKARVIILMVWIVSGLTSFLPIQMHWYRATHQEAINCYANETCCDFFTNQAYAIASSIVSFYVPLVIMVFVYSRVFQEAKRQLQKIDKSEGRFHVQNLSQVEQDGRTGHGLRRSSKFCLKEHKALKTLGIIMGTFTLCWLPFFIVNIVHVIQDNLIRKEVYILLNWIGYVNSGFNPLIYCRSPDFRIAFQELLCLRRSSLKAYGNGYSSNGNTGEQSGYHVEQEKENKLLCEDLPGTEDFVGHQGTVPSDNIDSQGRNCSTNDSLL
Sequence of KiSS-1 receptor (Homo sapiens) (Q969F8 whole entry, looked up): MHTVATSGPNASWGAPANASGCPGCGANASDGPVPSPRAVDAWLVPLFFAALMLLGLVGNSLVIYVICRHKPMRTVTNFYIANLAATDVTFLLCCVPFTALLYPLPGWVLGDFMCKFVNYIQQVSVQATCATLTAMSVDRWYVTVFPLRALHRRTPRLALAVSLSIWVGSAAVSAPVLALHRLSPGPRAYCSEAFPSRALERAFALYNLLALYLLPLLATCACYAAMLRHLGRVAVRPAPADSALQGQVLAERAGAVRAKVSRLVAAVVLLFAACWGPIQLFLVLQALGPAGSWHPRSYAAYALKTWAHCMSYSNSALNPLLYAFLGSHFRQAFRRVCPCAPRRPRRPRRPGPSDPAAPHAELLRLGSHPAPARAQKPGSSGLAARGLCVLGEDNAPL
Sequence of Muscarinic acetylcholine receptor M1 (Homo sapiens) (P11229 whole entry, looked up): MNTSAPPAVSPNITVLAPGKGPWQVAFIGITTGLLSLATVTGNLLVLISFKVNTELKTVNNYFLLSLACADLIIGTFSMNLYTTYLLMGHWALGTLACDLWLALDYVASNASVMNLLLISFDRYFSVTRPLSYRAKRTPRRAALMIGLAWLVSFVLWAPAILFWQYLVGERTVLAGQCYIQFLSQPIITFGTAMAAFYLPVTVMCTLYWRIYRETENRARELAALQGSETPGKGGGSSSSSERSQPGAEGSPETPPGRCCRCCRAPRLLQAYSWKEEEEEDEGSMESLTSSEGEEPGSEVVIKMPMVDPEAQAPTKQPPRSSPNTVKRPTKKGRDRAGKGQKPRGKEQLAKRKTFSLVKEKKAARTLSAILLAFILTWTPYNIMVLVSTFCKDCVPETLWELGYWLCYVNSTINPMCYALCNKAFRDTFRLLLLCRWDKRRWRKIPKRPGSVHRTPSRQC
Sequence of 5-hydroxytryptamine receptor 2A (Homo sapiens) (P28223 whole entry, looked up): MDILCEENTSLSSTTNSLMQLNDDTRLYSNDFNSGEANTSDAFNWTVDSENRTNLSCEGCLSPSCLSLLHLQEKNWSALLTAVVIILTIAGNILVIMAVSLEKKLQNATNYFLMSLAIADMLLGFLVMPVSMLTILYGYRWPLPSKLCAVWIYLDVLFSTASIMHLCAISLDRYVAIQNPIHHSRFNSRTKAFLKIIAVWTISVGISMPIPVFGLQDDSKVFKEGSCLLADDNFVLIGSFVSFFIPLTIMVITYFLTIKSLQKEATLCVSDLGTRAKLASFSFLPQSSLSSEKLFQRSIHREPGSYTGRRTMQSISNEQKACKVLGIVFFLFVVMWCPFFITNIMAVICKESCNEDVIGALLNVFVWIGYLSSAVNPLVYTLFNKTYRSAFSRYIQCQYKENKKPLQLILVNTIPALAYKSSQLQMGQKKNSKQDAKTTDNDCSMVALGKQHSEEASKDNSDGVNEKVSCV
Sequence of Gonadotropin-releasing hormone receptor (Homo sapiens) (P30968 whole entry, looked up): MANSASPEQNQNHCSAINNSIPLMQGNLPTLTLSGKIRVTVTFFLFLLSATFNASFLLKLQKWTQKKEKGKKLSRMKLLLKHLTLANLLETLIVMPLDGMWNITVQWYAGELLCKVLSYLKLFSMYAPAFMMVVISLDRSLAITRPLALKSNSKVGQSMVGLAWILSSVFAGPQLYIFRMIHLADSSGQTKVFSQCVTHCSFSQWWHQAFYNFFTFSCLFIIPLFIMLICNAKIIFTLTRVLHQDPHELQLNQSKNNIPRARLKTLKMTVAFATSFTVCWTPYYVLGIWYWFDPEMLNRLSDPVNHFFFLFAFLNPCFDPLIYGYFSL

O=[N+]([O-])c1ccc(Cl)cc1Cl
inactive: Potency [1] | Potency [2] | Potency [3] | Potency [4] | Potency [5] | Potency [6] | Potency [7] | Potency [8] | Potency [9] | Potency [10] | Potency [11] | Potency [12] | Potency [13] | Potency [14] | Potency [15] | Potency [16]

CC(=O)CCC1=C(C)CCCC1(C)C
inactive: Potency [1] | Potency [2] | Potency [3] | Potency [4] | Potency [5] | Potency [17] | Potency [18] | Potency [8] | Potency [9] | Potency [10] | Potency [11] | Potency [13] | Potency [14] | Potency [15] | Potency [16]

CC(=O)OCC(=O)[C@@]1(O)CC[C@H]2[C@@H]3CCC4=CC(=O)CC[C@]4(C)[C@H]3C(=O)C[C@@]21C
inactive: Potency [1] | Potency [2] | Potency [3] | Potency [4] | Potency [5] | Potency [17] | Potency [7] | Potency [11] | Potency [12] | Potency [13] | Potency [15]

C[C@@H](C1=C(CCN(C)C)Cc2ccccc21)c1ccccn1
inactive: Potency [1] | Potency [2] | Potency [3] | Potency [4] | Potency [5] | Potency [17] | Potency [18] | Potency [8] | Potency [10] | Potency [11] | Potency [12] | Potency [13] | Potency [16]

COC(=O)[C@@H]1CC2=CC(=O)CC[C@]2(C)[C@@]23O[C@@H]2C[C@@]2(C)[C@@H](CC[C@@]24CCC(=O)O4)[C@H]13
inactive: Potency [1] | Potency [2] | Potency [3] | Potency [4] | Potency [5] | Potency [17] | Potency [7] | Potency [8] | Potency [9] | Potency [10] | Potency [11] | Potency [12] | Potency [13] | Potency [14] | Potency [15] | Potency [16]

c1ccc(Sc2ccccc2)cc1
active: Potency [2] 68.6 µM
inactive: Potency [1] | Potency [3] | Potency [4] | Potency [5] | Potency [7] | Potency [18] | Potency [9] | Potency [10] | Potency [11] | Potency [12] | Potency [13] | Potency [15] | Potency [16]

Nc1c[n+](N2CCOCC2)no1
inactive: Potency [1] | Potency [2] | Potency [3] | Potency [4] | Potency [5] | Potency [17] | Potency [18] | Potency [8] | Potency [9] | Potency [10] | Potency [12] | Potency [13] | Potency [14] | Potency [15] | Potency [16]

CCOCCn1c(N2CCCN(C)CC2)nc2ccccc21
inactive: Potency [1] | Potency [2] | Potency [3] | Potency [4] | Potency [5] | Potency [17] | Potency [7] | Potency [8] | Potency [10] | Potency [11] | Potency [13] | Potency [14] | Potency [15] | Potency [16]

CN(C)CCCO[C@@H]1[C@H]2OC(C)(C)O[C@H]2O[C@@H]1C(O)CO (stereo partly specified)
inactive: Potency [1] | Potency [2] | Potency [3] | Potency [4] | Potency [5] | Potency [7] | Potency [18] | Potency [8] | Potency [9] | Potency [10] | Potency [13] | Potency [14] | Potency [15] | Potency [16]

COc1ccc(/C=C/C(=O)c2ccc(OC)cc2OC)cc1
active: Potency [2] 29.8 µM
inactive: Potency [1] | Potency [3] | Potency [4] | Potency [5] | Potency [7] | Potency [18] | Potency [8] | Potency [9] | Potency [10] | Potency [13] | Potency [15] | Potency [16]

O=C(O)/C=C/c1ccc(O)c(O)c1
inactive: Potency [1] | Potency [2] | Potency [3] | Potency [4] | Potency [5] | Potency [7] | Potency [18] | Potency [8] | Potency [9] | Potency [11] | Potency [12] | Potency [14] | Potency [16]

O=C1NCCN1CCN1CCC(c2cn(-c3ccc(F)cc3)c3ccc(Cl)cc23)CC1
inactive: Potency [2] | Potency [3] | Potency [4] | Potency [5] | Potency [17] | Potency [7] | Potency [8] | Potency [10] | Potency [13] | Potency [15]
active: Potency [1] 11.9 µM

C[C@H]1[C@H]2CC[C@H]3[C@@H]4CC=C5C[C@@H](N(C)C)CC[C@]5(C)[C@H]4CC[C@]23CN1C
active: Potency [9] 0.729 µM
inactive: Potency [1] | Potency [2] | Potency [3] | Potency [4] | Potency [5] | Potency [17] | Potency [18] | Potency [8] | Potency [10] | Potency [11] | Potency [12] | Potency [13] | Potency [14] | Potency [15] | Potency [16]

CCC(=O)c1ccc2c(c1)N(CCCN(C)C)c1ccccc1S2
active: Potency [18] 0.13 µM | Potency [16] 0.531 µM
inactive: Potency [1] | Potency [2] | Potency [3] | Potency [4] | Potency [5] | Potency [17] | Potency [10] | Potency [11] | Potency [12] | Potency [13] | Potency [15]

CN(C)[C@@H]1C(=O)C(C(N)=O)=C(O)[C@@]2(O)C(=O)C3=C(O)c4c(O)cccc4C[C@H]3C[C@@H]12
inactive: Potency [1] | Potency [2] | Potency [3] | Potency [4] | Potency [5] | Potency [17] | Potency [19] | Potency [18] | Potency [8] | Potency [9] | Potency [10] | Potency [13] | Potency [14] | Potency [15] | Potency [16]

CC1CN(c2cc3c(cc2F)c(=O)c(C(=O)O)cn3-c2ccc(F)cc2F)CCN1 (stereo unspecified)
inactive: activity change, negative = cytotoxicity [1] 6.63% [at 8.39 µM] | activity, positive = activation [2] 4.55% [at 8.39 µM] | activity change [3] -0.555% [at 5.22 µM, hits give high values] | activation [4] 3.09% [at 6.97 µM] | activation [5] 0.9% [at 5.23 µM] | activity change, negative = cytotoxicity [17] -0.821% [at 5.99 µM] | activity change, negative = cytotoxicity [7] 22.9% [at 5.99 µM] | activation [11] -2.24% [at 8.39 µM] | activity change, negative = inhibition [13] 4.5% [at 8.39 µM] | activation [14] 1.31% [at 8.39 µM] | activation [15] -7.78% [at 8.39 µM] | activity change, negative = inhibition [16] -0.708% [at 8.38 µM]
